Hits are enriched below; roughly 3% of the tested compounds scored in any of these assays.
SENP8 block-1 = inhibitors of human SENP8 protease; Q96LD8; recombinant SENP8, Nedd8 substrate fluorescence; inhibition, % at 20 µM; hit rate 0.64% among 360,000; AID 602440; in the data active means inhibition mostly above about 40%, no sharp cut-off; inactive means mostly below about 27%
SENP7 block = blocks the human protease SENP7; Q9BQF6; recombinant SENP7, Z-RLRGG-aminoluciferin luminescence, 40 min; inhibition, % at 5 µM; hit rate 1.5% among 330,000;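 active means inhibition above about 50% at the single test dose, limit read from the data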;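 further: plate controls were DMSO with enzyme for no effect and no enzyme buffer wells for full effect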
Target sequence (Q9BQF6 706-1050 limits assumed): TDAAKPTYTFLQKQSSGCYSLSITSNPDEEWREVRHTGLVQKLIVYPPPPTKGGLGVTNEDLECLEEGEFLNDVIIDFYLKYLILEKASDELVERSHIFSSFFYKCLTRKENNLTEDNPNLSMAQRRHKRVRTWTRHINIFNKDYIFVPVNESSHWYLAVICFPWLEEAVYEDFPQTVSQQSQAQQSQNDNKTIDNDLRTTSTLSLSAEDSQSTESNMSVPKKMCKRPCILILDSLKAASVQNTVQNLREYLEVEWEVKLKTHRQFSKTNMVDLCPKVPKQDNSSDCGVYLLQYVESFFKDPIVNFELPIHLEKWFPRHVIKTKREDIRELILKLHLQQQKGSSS
SENP8 block-2 = inhibitors of human SENP8 protease; Q96LD8; purified SENP8, Z-RLRGG-aminoluciferin cleavage, luminescence; inhibition, % at 10 µM; hit rate 1.2% among 330,000; AID 2540; in the data active means inhibition above about 50%
PPC-1+TRAIL kill = kills PPC-1 cancer cells in the presence of TRAIL; PPC-1 cells + TRAIL, ATPLite viability luminescence; cell killing (% activity), % at 4 µM or 5 µM; hit rate 0.41% among 220,000; AID 1443;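 active means cell killing above 50% in the first pass at 4 µM, then a duplicate retest at 5 µM averaging 50% or more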;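 further: plate controls were cells with TRAIL plus DMSO for no effect and medium-only wells lacking cells for full effect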
TRAIL sens C8 = caspase-8 TRAIL sensitization; NB7+C8 cells + TRAIL, ATPlite viability luminescence; inhibition (viability loss, TRAIL sensitization), % at 10 µM; hit rate 1% among 360,000;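 active means compounds causing at least 50% loss of cell viability in the single-dose screen, relative to plate controls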
SENP6 inh = SENP6 protease inhibition | Recombinant SENP6 catalytic domain, aminoluciferin luminescence | hit rate 1.8% among 330,000 | Q9GZR1 | inhibition, % at 10 µM;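 active means inhibition above about 50% at the single tested dose, limit read from the data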;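 further: plate controls were DMSO wells with enzyme for no effect and DMSO wells lacking enzyme for full effect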
SENP8 confirm = confirmation of human SENP8 protease inhibitors. shares compounds with SENP7 block. Recombinant SENP8, Z-RLRGG-aminoluciferin luminescence, 60 min. inhibition, % at 12.5 µM. hit rate 40% among 6,200. AID 488912;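 active means mean inhibition across replicates above about 50%, limit read from the data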
SENP6 confirm = confirmation of human SENP6 protease inhibitors. recombinant SENP6, Z-RLRGG-aminoluciferin luminescence. inhibition, % at 12.5 µM. hit rate 58% among 6,200. shares compounds with SENP7 block
SENP7 conf = confirmation of human SENP7 protease inhibitors. shares compounds with SENP7 block. recombinant SENP7, Z-RLRGG-aminoluciferin luminescence, 40 min. inhibition, % at 12.5 µM. hit rate 69% among 6,200. AID 488917
Casp3 select = selectivity test for SENP inhibitors: human caspase-3 inhibition | hit rate 60% among 6,200 | inhibition, % at 12.5 µM | purified caspase-3, Z-DEVD-aminoluciferin luminescence, 60 min | AID 488918 | shares compounds with SENP7 block;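 active means mean inhibition above about 50%, limit read from the data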;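 further: plate controls were enzyme with DMSO for no effect and wells without caspase-3 for full effect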
Target sequence (P42574 28-227 limits assumed): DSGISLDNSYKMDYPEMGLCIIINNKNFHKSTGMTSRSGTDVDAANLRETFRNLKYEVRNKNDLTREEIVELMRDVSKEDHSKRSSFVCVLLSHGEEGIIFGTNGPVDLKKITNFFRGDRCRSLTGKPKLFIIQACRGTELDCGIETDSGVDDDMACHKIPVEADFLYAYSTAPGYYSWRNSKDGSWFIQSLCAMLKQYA
Luc interf = interferes with luciferase luminescence in SENP counter-screen; inhibition, % at 12.5 µM; hit rate 39% among 6,200; Pre-incubated SENP8/Z-RLRGG-aminoluciferin, luciferase luminescence interference; AID 488919; shares compounds with SENP7 block;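 active means mean inhibition above about 50% when retested at one dose, limit read from the data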;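 further: plate controls were DMSO wells with completed reaction for no effect and substrate without enzyme for full effect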
Numbers without * were called inactive; · = no result shown.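 How the source made its calls, unless noted: active means mean inhibition above about 50% in the one-dose retest (limit read from the data); inactive means the rest.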

SMILES	SENP8 block-1	SENP7 block	SENP8 block-2	PPC-1+TRAIL kill	TRAIL sens C8	SENP6 inh	SENP8 confirm	SENP6 confirm	SENP7 conf	Casp3 select	Luc interf
O=C(O)C1CCN(c2c([N+](=O)[O-])cc(C(F)(F)F)cc2[N+](=O)[O-])CC1	10	4	-2	37	-8	4	·	·	·	·	·
Cn1cccc1/C=C1\SC(=Nc2ccccc2)NC1=O	18	65*	72*	-15	10	80*	44	61*	64*	63*	27
O=C(Nc1nc2c(s1)C(=O)CCC2)c1ccccc1	-29	97*	95*	42	27	97*	97*	98*	101*	97*	96*
COc1cc(NC(=O)C(C)N2CCN(C(=O)C3CC3)CC2)cc(OC)c1 (stereo unspecified)	3	-1	-1	·	-15	-1	·	·	·	·	·
COc1ccc(-c2cc3ccccc3[nH]2)cc1	-404	61*	10	-20	24	53*	9	21	66*	39	21
CCN(CC)CCNC(=O)CCc1c(C)nc2c(c(C)nn2-c2ccc(C)cc2)c1C	-311	-6	-4	·	25	-8	·	·	·	·	·
COc1ccc2nc(Nc3nc4cc5c(cc4s3)OCO5)sc2c1	-307	0	-11	10	-3	2	·	·	·	·	·
COc1ccc2oc3ccc(OC)cc3c(=O)c2c1	-270	89*	62*	17	25	31	20	53*	70*	46	17
COC(=O)c1noc(-c2ccc(C)cc2)n1	18	-13	-26	10	-12	-2	·	·	·	·	·
Cc1oc(/N=C/c2ccccc2O)c(C#N)c1C	-8	-4	-10	28	1	6	·	·	·	·	·
C[C@@]12C(=O)N(c3cccc(F)c3)C(=O)N1[C@@H]1c3ccccc3OC[C@@H]1[C@H]2c1ccccc1	8	0	2	·	14	-11	·	·	·	·	·
CC(=Nc1cccc(O)c1)c1sc2ccccc2c1O	-5	90*	90*	35	10	91*	84*	82*	93*	54*	72*
N#Cc1c(-c2ccc(Br)cc2)cc(-c2cccnc2)nc1N	-413	-9	-8	21	8	-17	·	·	·	·	·
O=C(Nc1ccc2c(c1)CCCN2C(=O)c1ccccc1)c1ccccc1	8	83*	78*	·	16	84*	12	85*	97*	85*	67*
Cc1ccc(OCC(=O)Nc2ccc(C)c(F)c2)c([N+](=O)[O-])n1	9	-2	-6	·	-10	-14	·	·	·	·	·
CSc1nsc(/C=C/Nc2cccc(Cl)c2)c1C#N	-184	10	30	4	6	67*	-18	-10	-2	0	-5
C/C(=N\NC(=O)c1cc2ccccc2cc1O)c1ccc(C)o1	-229	63*	68*	·	34	84*	80*	78*	95*	90*	47
Cn1c(O)c(N=NC(=O)CNC(=O)c2ccccc2)c2ccccc21	10	1	6	·	-7	-22	·	·	·	·	·
C=CCNC(=O)c1ccc([N+](=O)[O-])c(Cl)c1	6	-8	-5	4	9	10	·	·	·	·	·
C=CCN([C@H](C(=O)OC)C(C)C)S(=O)(=O)CCNCc1ccccc1	11	·	·	·	-1	·	·	·	·	·	·
CC(C)(C)OC(=O)N1CCCC(C(=O)Nc2cccc(C(=O)NCCCCc3ccccc3)c2)C1 (stereo unspecified)	-4	·	·	·	8	·	·	·	·	·	·
CSc1ncccc1C(=O)OCC(=O)c1cc(C)n(CC2CCCO2)c1C (stereo unspecified)	16	78*	83*	32	48*	88*	92*	92*	99*	93*	32
CCCc1cc(=O)n2c([nH]c3ccccc32)c1C#N	-266	8	42	22	5	51*	24	38	51*	53*	44
Fc1ccc(-n2nnc(-c3nccs3)n2)cc1	18	91*	87*	30	26	88*	88*	92*	100*	96*	67*
Fc1cccc(/C=N/Nc2nncc3ccccc23)c1	19	96*	90*	·	84*	92*	78*	94*	98*	89*	61*
SMILES	SENP8 block-1	SENP7 block	SENP8 block-2	PPC-1+TRAIL kill	TRAIL sens C8	SENP6 inh	SENP8 confirm	SENP6 confirm	SENP7 conf	Casp3 select	Luc interf
CCCCN1CC2([N+](=O)[O-])C=CC(=O)C([N+](=O)[O-])(C1)C2CC(=O)c1ccccc1 (stereo unspecified)	8	-1	-8	16	18	88*	4	-1	2	4	3
Oc1ccccc1-c1csc(-c2ccccc2)n1	8	83*	71*	49	0	76*	-25	74*	92*	44	38
COc1cccc(/C=N/N2CCOCC2)c1O	8	29	6	16	22	28	·	·	·	·	·
S=C(c1ccc(OCc2ccccc2)cc1)N1CCCC1	16	61*	47	·	-1	60*	42	37	55*	27	26
COc1ccc2c(c1)CCc1c(C(=O)NCC(C)C)noc1-2	14	51*	29	11	-7	71*	25	44	81*	57*	18
Cc1nc2ccc(NC(=O)c3sccc3C)cc2s1	16	69*	60*	28	20	85*	71*	71*	90*	81*	73*
O=C(O)c1cc(O)c2c(c1)C(=O)c1cc(O)cc(O)c1C2=O	3	-6	28	12	-2	52*	67*	60*	84*	23	72*
Cc1c(Cl)cccc1NC(=S)NNS(=O)(=O)c1ccc([N+](=O)[O-])cc1	20	-3	3	·	-1	-5	·	·	·	·	·
COc1ccc2nc(NC(=O)c3ccco3)sc2c1	-204	93*	87*	·	67*	88*	93*	93*	101*	94*	79*
O=C(NN1C(=O)NC2(CCCCC2)C1=O)c1cccs1	2	1	-5	·	10	5	·	·	·	·	·
